PubChem BioAssay AID720540 (National Center for Advancing Translational Sciences (NCATS), 2013)
The whole screen tested about 1,300 compounds, of which about 460 (35%) were called active. Not shown: some 39% with an inconclusive outcome. Calls come from the whole dose curve; as a rule, active = well fitted inhibition curve with a large enough effect; inconclusive = small, poorly fitted or top-dose-only effect; inactive = flat fitted curve, though single readings scatter. This is one part of the list.
Note: nearly all actives have a fitted effect of over 65% in size.
Potency is the fitted concentration of half-maximal effect.

Each molecule was assayed against Protein phosphatase EYA2 (Homo sapiens) (UniProt O00167) (assay: qHTS for Inhibitors of the Phosphatase Activity of Eya2: Confirmatory Assay for Cherry-picked Compounds). Conditions: purified EYA2 phosphatase activity, qHTS confirmation; series mostly up to 46.1 µM.
Protein phosphatase EYA2 (Homo sapiens), sequence (O00167 whole entry, looked up): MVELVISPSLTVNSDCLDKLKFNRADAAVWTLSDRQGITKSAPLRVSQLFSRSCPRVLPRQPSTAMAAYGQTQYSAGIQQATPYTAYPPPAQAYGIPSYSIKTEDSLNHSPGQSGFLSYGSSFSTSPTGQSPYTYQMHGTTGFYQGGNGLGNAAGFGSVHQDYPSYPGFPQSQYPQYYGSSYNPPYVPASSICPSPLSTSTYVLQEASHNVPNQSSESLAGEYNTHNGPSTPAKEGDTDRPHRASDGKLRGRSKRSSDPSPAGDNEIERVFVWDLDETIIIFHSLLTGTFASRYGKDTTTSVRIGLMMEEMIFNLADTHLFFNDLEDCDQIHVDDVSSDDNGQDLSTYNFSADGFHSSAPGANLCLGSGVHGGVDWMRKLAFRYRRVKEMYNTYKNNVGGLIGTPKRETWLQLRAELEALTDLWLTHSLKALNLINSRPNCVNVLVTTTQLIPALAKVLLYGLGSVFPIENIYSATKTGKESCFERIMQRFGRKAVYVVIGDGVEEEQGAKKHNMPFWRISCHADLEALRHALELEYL
Outline: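 Eya2 (0.2 uM working solution) preincubated 10 min at room temperature with compound in pH 7.5 HEPES buffer with MgCl2, BSA, DTT. OMFP added (50 uM working solution), 10 min more; fluorescence 485/525 nm, normalized to EGTA and DMSO.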
With `CCSc1nc2ccccc2n1C(=O)c1ccc(S(=O)(=O)N2CCCCC2)cc1` the Potency was “inactive”. `Cc1cc2nc(/N=C(\N)NC(=O)N3c4ccccc4Sc4ccccc43)nc(C)c2cc1C` was tested, and the Potency was “inactive”. In the case of `O=C(O)c1ccc(Nc2cnc3ccccc3n2)cc1`, the Potency is reported as “inactive”. With `Cc1cc(C)c(NC(=O)CSc2ccc(-c3ccccn3)nn2)c(C)c1` the Potency was 6.75 µM (active). With `COc1cc(CNCc2ccc(OC)cc2OC)cc(OC)c1` the Potency was “inactive”. With `O=C(O)c1cccc(N2C(=O)c3cccc(Oc4ccc(Cl)cc4)c3C2=O)c1` the Potency was “inactive”. `CCN(Cc1cccc(S(=O)(=O)O)c1)c1ccc(C(=C2C=CC(=[N+](CC)Cc3cccc(S(=O)(=O)O)c3)C=C2)c2ccccc2S(=O)(=O)[O-])cc1` was tested, and the Potency was 9.53 µM (active). With `c1ccc(CSc2ccc3nnc(-c4ccccn4)n3n2)cc1` the Potency was 19 µM (active). `S=C(Nc1ccc2c(c1)OCCO2)Nc1ccc2c(c1)OCO2` was tested, and the Potency was “inactive”. For `CCN(CC)C(=O)CC(c1ccc(OC)cc1)c1c(OC)cc(OC)c2ccc(=O)oc12` (stereo unspecified), the Potency was “inactive”. In the case of `CCOC(=O)c1cc2c(N)c(C(=O)c3ccc(Br)cc3)sc2[nH]c1=O`, the Potency is reported as 1.9 µM (active). With `COc1cc(NC(=O)c2ccc(S(=O)(=O)N(C)c3ccccc3)cc2)cc(OC)c1` the Potency was “inactive”. `Cc1ccc(C(=O)Oc2ccc(C(=S)N3CCOCC3)cc2)cc1` was tested, and the Potency was 1.2 µM (active). In the case of `O=C(C1=C(O)C(=O)N(c2nc3ccc(Cl)cc3s2)C1c1ccco1)c1ccco1` (stereo unspecified), the Potency is reported as 16.9 µM (active). In the case of `CN(C)c1ccc(C(=C2C=CC(=[N+](C)C)C=C2)c2c(O)c(S(=O)(=O)[O-])cc3cc(S(=O)(=O)O)ccc23)cc1`, the Potency is reported as 7.57 µM (active). With `Cc1c(C(=O)O)c(O)cc2c1C(=O)c1c(O)c([C@H]3O[C@H](CO)[C@@H](O)[C@H](O)[C@H]3O)c(O)c(O)c1C2=O` the Potency was 16.9 µM (active). For `Cc1ccc(NC(=O)CN2C(=O)S/C(=C\c3cc(Cl)c(OCC(=O)O)c(Cl)c3)C2=O)cc1`, the Potency was 19 µM (active). With `O=C(Nc1nc2ccc(F)cc2s1)C1=NN(c2ccccc2)C(=O)CC1` the Potency was “inactive”. With `O=C(Cn1c(C(=O)N2CCc3ccccc3C2)cc2sccc21)c1ccccc1` the Potency was “inactive”. With `CCC(=O)Nc1nc2c(OC)ccc(OC)c2s1` the Potency was “inactive”. For `Cc1cc(C)c(OCCCCN(C)Cc2ccccc2)c(C)c1`, the Potency was “inactive”. With `Cc1cc(C)c2c(/C=C/c3ccc(N(C)C)cc3)ccnc2c1` the Potency was 9.53 µM (active). With `Cc1cc(NC(=O)CS(=O)(=O)c2cn(Cc3cccc(Br)c3)c3ccccc23)no1` the Potency was “inactive”. For `Cc1ccc(-c2nc3ccccc3s2)cc1NC(=S)NC(=O)/C=C/c1ccco1`, the Potency was “inactive”. With `COc1ccc(C(=O)Nc2nc(-c3ccccn3)cs2)cc1S(=O)(=O)N1CCOCC1` the Potency was 1.51 µM (active). For `CCCc1ccc(C#N)c(SC2CC(=O)N(c3ccc(OC)cc3)C2=O)n1` (stereo unspecified), the Potency was “inactive”. For `Cn1c2ccccc2c2nnc(SCC(=O)Nc3cccc(O)c3)nc21`, the Potency was 13.5 µM (active). For `O=C(O)C(Cc1ccccc1)N1C(=O)/C(=C/C=C/c2ccco2)SC1=S` (stereo unspecified), the Potency was 6.75 µM (active). For `CCn1cc(C(=O)N[C@@H](C)C(=O)NCCCn2ccnc2)c(=O)c2cc3c(cc21)OCO3`, the Potency was “inactive”. With `COc1cc([C@H]2Oc3cc([C@H]4Oc5cc(O)cc(O)c5C(=O)[C@@H]4O)ccc3O[C@@H]2CO)ccc1O` the Potency was “inactive”. For `Nc1c(N=Nc2ccc([N+](=O)[O-])cc2)c(S(=O)(=O)O)cc2cc(S(=O)(=O)O)c(/C=C/c3ccccc3)c(O)c12`, the Potency was 7.57 µM (active). With `Cc1nn2c(c1-c1ccccc1)NC1=C(C(=O)CCC1)C2c1ccccc1` (stereo unspecified) the Potency was “inactive”. In the case of `N#Cc1c(N)n(-c2ccc(C(=O)O)cc2)c2nc3ccccc3nc12`, the Potency is reported as 16.9 µM (active). With `Cc1cc(OC(=O)c2ccc(Cl)cc2)cc(=O)n1C` the Potency was 2.39 µM (active). With `CN(C)c1ccc(/C=C2\C(Cl)=Cc3ccccc32)cc1` the Potency was 5.36 µM (active). `CCN(CC)c1ccc(/C=C2\C=Cc3ccccc32)cc1` was tested, and the Potency was 6.75 µM (active). With `N#Cc1c(N)n(-c2cccc(C(=O)O)c2)c2nc3ccccc3nc12` the Potency was 16.9 µM (active). With `CCc1nnc(NS(=O)(=O)c2ccc(NCc3cc(Cl)cc(Cl)c3O)cc2)s1` the Potency was 2.39 µM (active). In the case of `COc1ccc(/C=C(/C#N)C(=O)Nc2ccc(O)cc2)cc1C(=O)O`, the Potency is reported as 9.53 µM (active). In the case of `CC1(C)Nc2cccc3c(N=Nc4ccc(N=Nc5ccccc5)c5ccccc45)ccc(c23)N1`, the Potency is reported as 3.01 µM (active). With `Cn1c(=O)c(N)c2c3c(c(Br)ccc31)C(=O)c1ccccc1-2` the Potency was 6.01 µM (active). With `Cc1cccc(C)c1Nc1c(-c2ccccn2)nc2ccccn12` the Potency was 7.57 µM (active). `Cc1cc(NC(=O)CSc2nnc(Nc3ccccc3F)s2)no1` was tested, and the Potency was “inactive”. In the case of `COc1ccc(N2CCN(C(=O)c3cc(-c4cc(OC)ccc4OC)nc4ccccc34)CC2)cc1`, the Potency is reported as 16.9 µM (active). In the case of `Cc1nc([N+](=O)[O-])cn1CC(O)c1ccc2c(c1)OCO2` (stereo unspecified), the Potency is reported as “inactive”. For `COc1ccc(CCNC(=O)C(=O)NCc2cccs2)cc1OC`, the Potency was “inactive”. For `O=C(CSc1ccc(-c2ccccn2)nn1)N1CCCC1`, the Potency was 12 µM (active). In the case of `Cc1nc(COC(=O)c2c(C)nn(-c3ccccc3)c2C)cs1`, the Potency is reported as “inactive”. With `COc1ccc(CNC(=O)c2sc(=O)n(Cc3cc(Cl)ccc3OC)c2C)cc1` the Potency was “inactive”. For `O=C(Oc1ccc(Cl)c2cccnc12)C12CC3CC(CC(C3)C1)C2`, the Potency was “inactive”. In the case of `Cc1cc(C)c2nc(SCC(=O)N(C)C3CCS(=O)(=O)C3)cc(C)c2c1` (stereo unspecified), the Potency is reported as “inactive”. For `O=C(CC1(O)C(=O)Nc2ccccc21)c1ccccc1` (stereo unspecified), the Potency was “inactive”. With `COc1ccccc1Nc1cc(C)nc2c(C)ccc([N+](=O)[O-])c12` the Potency was 19 µM (active). In the case of `O=c1[nH]c(=O)n(C2C[C@H](O)[C@@H](CO)O2)cc1C(F)(F)F` (stereo partly specified), the Potency is reported as “inactive”. In the case of `CC1CN(C(=O)c2cc(S(=O)(=O)N(C)c3ccc(F)cc3)ccc2Cl)CC(C)O1` (stereo unspecified), the Potency is reported as “inactive”. `O=C(Oc1ccc(C(=S)N2CCOCC2)cc1)c1cccc(Cl)c1` was tested, and the Potency was 8.49 µM (active). For `COc1ccc(Nc2nc(-c3c(C)nc4ncccn34)cs2)cc1`, the Potency was 3.38 µM (active). In the case of `CCCCC(=O)NC(c1cccc([N+](=O)[O-])c1)c1ccc2cccnc2c1O` (stereo unspecified), the Potency is reported as 4.26 µM (active). `CCOc1ccc2[nH]c3nc(SCC(=O)NC4CCCC4)nnc3c2c1` was tested, and the Potency was “inactive”. For `CN(CC(=O)Nc1cccc(F)c1)C(=O)c1ccc(COc2ccccc2)cc1`, the Potency was “inactive”. In the case of `Cc1ccc(CN2CCN(/N=C/c3ccc(C)s3)CC2)c(C)c1`, the Potency is reported as 15.1 µM (active). For `C/C(N)=C(/C#N)C(=O)CSc1nnc(Nc2cccc(C)c2)s1`, the Potency was “inactive”. In the case of `C[C@@H](NC(=O)c1nc[nH]c1C(=O)N[C@@H](Cc1ccccc1)C(=O)OC(C)(C)C)c1ccccc1`, the Potency is reported as “inactive”. With `Cc1cc(C)nc(-n2nc(C)cc2NC(=O)c2cc3ccccc3oc2=O)n1` the Potency was 5.36 µM (active). In the case of `COc1ccc(C(CCNCc2ccc(N(C)C)cc2)C(C)C)cc1` (stereo unspecified), the Potency is reported as 8.49 µM (active). In the case of `Cc1c(CCC(=O)O)c(=O)oc2c(C)c(OCc3cc4c(cc3Cl)OCO4)ccc12`, the Potency is reported as 9.53 µM (active). `COc1cc(N)c(Cl)cc1C(=O)N[C@H]1CCN(CCCOc2ccc(F)cc2)C[C@H]1OC` was tested, and the Potency was “inactive”. For `C[C@@]12CCC=C[C@H]1[C@H](c1ccc3ccccc3c1/C=C/c1ccccc1)N(Cc1ccccc1)C2=O`, the Potency was “inactive”. With `CN(Cc1ccccc1F)c1nc(-c2cccnc2)nc2ccccc12` the Potency was “inactive”. With `COc1cc(/C=C2/C=Cc3ccccc32)ccc1N(C)C` the Potency was 6.75 µM (active). For `COc1ccc(OC)c(Nc2nc(-c3sc(N)nc3C)cs2)c1`, the Potency was 8.49 µM (active). For `COc1ccccc1Nc1nc(-c2ccc3c(c2)NC(=O)CO3)cs1`, the Potency was “inactive”. `COc1ccc(F)cc1-c1cc(NC=O)c2ncc(-c3cccc(C(F)(F)F)c3)n2c1` was tested, and the Potency was “inactive”. In the case of `COc1cc(NC(=O)c2cccs2)c(OC)cc1NC(=O)CCC(=O)Nc1ccc2ncccc2c1`, the Potency is reported as 1.69 µM (active). For `O=C1C(NS(=O)(=O)c2cccs2)=C(N2CCN(Cc3ccccc3)CC2)C(=O)c2ccccc21`, the Potency was 13.5 µM (active). With `O=C1c2cccc(Sc3ccccc3)c2C(=O)c2c(Sc3ccccc3)cccc21` the Potency was 3.38 µM (active). With `O=S(=O)(c1ccc(Cl)s1)N1CCc2ccccc2C1` the Potency was “inactive”. For `CN1C=C/C(=C\c2cc[n+](C)c3ccccc23)c2ccccc21`, the Potency was 16.9 µM (active). For `Cc1ccccc1-c1cnc(C(O)c2c(C)cccc2C)[nH]1` (stereo unspecified), the Potency was “inactive”. For `O=c1c2ccccc2c(C=Nc2cccc(S(=O)(=O)NC3=NCCCCC3)c2)c(O)n1Cc1ccccc1`, the Potency was “inactive”. `O=c1[nH]c(/C=C\c2ccc(O)cc2)nc(O)c1[N+](=O)[O-]` was tested, and the Potency was “inactive”. In the case of `COc1ccc(C(=O)/C=C/Nc2ccc(S(=O)(=O)Nc3nc(C)cc(C)n3)cc2)cc1OC`, the Potency is reported as 13.5 µM (active). In the case of `O=S(c1cc(Cl)cc(Cl)c1O)c1cc(Cl)cc(Cl)c1O`, the Potency is reported as 1.35 µM (active). For `COc1ccc(/C=N/N2CCN(Cc3ccc(C)cc3)CC2)cc1Br`, the Potency was 15.1 µM (active). In the case of `O=C(O)CC(C(=O)O)N1C(=O)/C(=C/C=C/c2ccco2)SC1=S` (stereo unspecified), the Potency is reported as 3.79 µM (active). `CCC(=O)NC(=S)Nc1ccc(NC(=O)COc2ccc([N+](=O)[O-])cc2)cc1` was tested, and the Potency was “inactive”. With `CCOC(=O)C1=C(COC(=O)CCOc2ccccc2)NC(=O)NC1C` (stereo unspecified) the Potency was “inactive”. For `Oc1c(C(c2ccc(Cl)cc2)N2CCCC2)cc(Cl)c2cccnc12` (stereo unspecified), the Potency was 6.75 µM (active). `Cc1cccc(-n2c(O)c(C=Nc3ccccc3)c3ccccc3c2=O)n1` was tested, and the Potency was “inactive”. For `CC(C)c1ccc2oc(-c3ccc(NC(=O)c4ncn[nH]4)cc3)nc2c1`, the Potency was 16.9 µM (active). `O=S(=O)(c1ccc(Cl)cc1)N1CCOCC1` was tested, and the Potency was “inactive”. With `Cc1cc(O)cc(O)c1/C=N/NC(=O)c1ccc2c(c1)OCCO2` the Potency was 7.57 µM (active). With `Oc1ccccc1C=NC1CCCCC1N=Cc1ccccc1O` (stereo unspecified) the Potency was 19 µM (active). For `Cc1[nH]c2ccc(C(=O)OC(C)C(=O)N(C)c3ccccc3)cc2c1C` (stereo unspecified), the Potency was “inactive”. `CCC(C)c1ccc2oc(-c3ccc(NC(=O)c4ncn[nH]4)cc3)nc2c1` (stereo unspecified) was tested, and the Potency was 15.1 µM (active). In the case of `CCCCC(=O)NC(c1ccco1)c1cc(Cl)c2cccnc2c1O` (stereo unspecified), the Potency is reported as 3.38 µM (active).
